Activity calls are given as the source filed them. The calls were made as follows: active = hit-call score of the fitted dose curve at least 0.9, where 1 is the maximum; inconclusive = response in the unintended direction; inactive = score below 0.9.
system: DIO3 (gene 1735); assay: CCTE_GLTED_hDIO3: CCTE's human Deiodinase 3 (DIO3) Inhibition Assay, Great Lakes Toxicology and Ecology Division (GLTED) Lab (AID 2284055);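 as to AC50: potency is for inhibition seen as loss of released iodide signal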
Procedure: CCTE_GLTED_hDIO3 is a cell-free, single-readout assay designed to test the inhibitory activity of chemicals toward human iodothyronine Deiodinase type 3 (DIO3) enzyme. Enzyme is incubated in presence of test chemical for 3 hours during which uninhibited enzyme liberates free iodide from substrate. Free iodide is measured in a second step using the Sandell-Kolthoff method.CCTE_GLTED_hDIO3 is the assay component measured from the CCTE_GLTED_hDIO3 assay. It is designed to make measurements of enzyme activity, a form of enzyme reporter, as detected with absorbance signals by spectrophotometry.Data from the assay component CCTE_GLTED_hDIO3 was analyzed into 1 assay endpoint. This assay endpoint, CCTE_GLTED_hDIO3, was analyzed in the positive analysis fitting direction relative to DMSO as the negative control and baseline of activity. Using a type of enzyme reporter, loss-of-signal activity can be used to understand changes in the enzymatic activity as they relate to the gene DIO3. Furthermore, this assay endpoint can be referred to as a primary readout, because the performed assay has only produced 1 assay endpoint. To generalize the intended target to other relatable targets, this assay endpoint is annotated to the 'deiodinase' intended target family, where the subfamily is 'deiodinase Type 3'.
[…] assay, developed at Great Lakes Toxicology and Ecology Division (GLTED) within the EPA's Center for Computational Toxicology and Exposure (CCTE), is designed to test the chemicals' ability to inhibit DIO3. Assay uses human deiodinase type 3 (DIO3) enzyme produced with adenovirus expression system. Assay is based on iodide release measured by the Sandell-Kolthoff method and is run in 96-well plate format with assay plates run in triplicate (n=3). The method used for the deiodinase assay was largely based on Renko et al. (2012, 2015). These works describe the utilization of the SK reaction to measure deiodinase-liberated iodide in a 96-well-plate format. The SK reaction is based on the reduction of the yellow-colored cerium IV to the non-colored cerium III by arsenic, with the rate of this reaction increased in the presence of iodide in a concentration-dependent manner (Sandell and Kolthoff, 1937). Iodinated test chemicals can interfere as competitive inhibitors, or if the stock chemical has contaminating free-iodide present. Other chemicals, e.g.: nitrite, iron, and thiocyanate can interfere with the Sandell-Kolthoff reaction (see Sandell and Kolthoff, 1937).

| Compound | AC50 | outcome |
| --- | --- | --- |
| O=C(Oc1ccccc1)c1cccc(C(=O)Oc2ccccc2)c1 | 64.5 µM (active) | – |
| S=c1[nH]c2ccccc2s1 | 73.2 µM (active) | – |
| O=Cc1ccccc1C=O | 2.92 µM (active) | – |
| CC(=O)O[C@]1(C(C)=O)CC[C@H]2[C@@H]3C=C(Cl)C4=CC(=O)[C@@H]5C[C@@H]5[C@]4(C)[C@H]3CC[C@@]21C | 5.1 µM (active) | – |
| Cc1c(C)c2c(c(C)c1O)CCC(C)(COc1ccc(CC3SC(=O)NC3=O)cc1)O2 (stereo not given) | 95.1 µM (active) | – |
| CCCCCCCCCCCCCCCCO | – | inactive |
| Cc1ccc(-c2cc(C(F)(F)F)nn2-c2ccc(S(N)(=O)=O)cc2)cc1 | 172 µM (active) | – |
| CN(C)CCCN1c2ccccc2Sc2ccc(Cl)cc21 | 158 µM (active) | – |
| CCCCCCC(C=O)=Cc1ccccc1 | 3.29 µM (active) | – |
| CCCCCCCCCCCCCCOS(=O)(=O)O | 18.5 µM (active) | – |

From PubChem BioAssay (EPA / NIEHS)
